The values that follow come from PubChem BioAssay.

A short description of assay [1]: A549 cell viability effects, profiling panel, calcein-AM fluorescence, 48 h, basal (AID 1162). The note with it: higher = more signal.
The nature of assay [2]: adipocyte viability effects, profiling panel, cell-based, 3T3-L1 adipocytes, calcein-AM fluorescence, 48 h, basal (AID 1163). As to conditions: 3T3-L1 adipocytes viability, higher = more signal.
Assay [3] is described as follows: HepG2 cell viability effects, profiling panel, calcein-AM fluorescence, 48 h, basal (AID 1164). The note with it: higher = more signal.
Assay [4] is described as follows: MM1S cell viability effects, profiling panel, calcein-AM fluorescence, 48 h, basal (AID 1165).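 Note: viability of MM1S multiple myeloma cells under basal unstimulated conditions.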 As to conditions: higher = more signal.
Assay [5] in a line: basal RPMI8226 viability, no added stimulus, profiling panel, cell-based, calcein-AM fluorescence, 48 h, PK04 Diversity Set (AID 1166).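 Note: cells grown under basal conditions without added stimulus.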 The note with it: RPMI8226 myeloma viability, higher = more signal.
Assay [6] can be described thus: basal HepG2 mitochondrial membrane potential changes, profiling panel, cell-based, JC-1 fluorescence, 24 h, 100 nL compound (AID 1167). The note with it: higher = more signal.
Assay [7] in a line: basal 3T3-L1 adipocyte mitochondrial potential changes, profiling panel, cell-based, JC-1 fluorescence, 3T3-L1 adipocytes, 24 h, 100 nL compound (AID 1168). As to conditions: JC-1 mitochondrial fluorescence, higher = more signal, called active from +8 up or from −8 down.
Assay [8] in a line: basal RPMI8226 mitochondrial membrane potential changes, profiling panel, cell-based, JC-1 fluorescence, 24 h, 100 nL compound (AID 1169). As to conditions: RPMI8226 myeloma, JC-1 mitochondrial potential fluorescence, higher = more signal.
Assay [9] is described as follows: basal MM1S mitochondrial membrane potential changes, profiling panel, cell-based, JC-1 fluorescence, 24 h, 100 nL compound (AID 1170). The note with it: higher = more signal.
Assay [10] is described as follows: A549 lung cancer cell viability effects, profiling panel, resazurin fluorescence, 24 h, PK04 Diversity Set (AID 1171). As to conditions: higher = more signal, called active from +8 up or from −8 down. On the technique in general: Alamar Blue is a resazurin reagent that responds to reducing activity.

Activity calls are given as the source filed them.
Note: test concentration not given here.

In the case of `COC(=O)[C@@H]1CC[C@H](C)[C@@H](c2ccc(C)cc2)N1C(=O)c1ccc(C=NOC[C@@H](O)[C@H]2O[C@@H]3OC(C)(C)O[C@@H]3[C@H]2O)cc1`, the z-score was 0.685 in assay [1]; -0.175 in assay [2]; -0.827 in assay [3]; -0.546 in assay [4]; -0.525 in assay [5]; -0.874 in [6]. The z-score in assay [7] is -0.269 (inactive); in [8], -1; in [9] it was -0.732; in assay [10], -0.089 (inactive).

For `Cc1ccc(C(C)C)n1C(=O)OC(C)(C)C`, the z-score was 1.88 in assay [1]; 0.0856 in [2]; 0.577 in assay [3]; 0.547 in assay [4]; 0.228 in [5]; -0.503 in assay [6]. The z-score in assay [7] was 0.499 (inactive); in [8], 0.68; in assay [9], 0.196; in assay [10], -1.47 (inactive).

For the compound `COC(=O)[C@H](C)NC(=O)CCC1CC(OC(=O)NCCc2ccc(F)cc2)CC2(CCCC(COC(=O)NCC3CCCCC3)O2)O1` (stereo not given in full), the z-score in assay [1] is -0.111; in assay [2] it was 0.851; in assay [3] it was -1.36; in assay [4], -0.574; in assay [5] it was -1.85; in assay [6], -0.717. The z-score in [7] was 0.497 (inactive); in assay [8], 0.785; in assay [9], -0.771; in assay [10], 0.541 (inactive).

As to `Cc1cc2c(nc1C)CCCCN2CC(O)CN1CCCc2nc(-c3ccc(Br)cc3)ccc21` (stereo not given), the z-score in assay [1] was 1.54; in assay [2] it was -0.829; in assay [3], 1.62; in assay [4] it was 0.322; in [5] it was -0.697; in [6] it was -0.814. Also, the z-score was -0.16 (inactive) in [7], 0.357 in assay [8], -0.536 in assay [9] and -0.379 (inactive) in assay [10].

In the case of `O=C1[C@H]2[C@H]3[C@H](O)[C@H](O)CC(=NOC[C@@H](O)COCc4ccco4)[C@@H]3CC[C@H]2C(=O)N1Cc1ccc2c(c1)OCO2`, the z-score in assay [1] is 0.751; in assay [2], 0.0548; in assay [3] it was 0.579; in assay [4] it was 0.477; in assay [5], 0.677; in assay [6] it was 1.07. Also, the z-score in [7] is 0.231 (inactive); in assay [8], 0.727; in assay [9], -1.18; in assay [10], 0.178 (inactive).

As to `CCc1cc2c(nc1CC)CCN(CCC(C)=NOC[C@@H](C)[C@H](OCc1ccccc1)C(C)C)C2`, the z-score is 1.58 in [1]; 0.546 in assay [2]; 1.43 in [3]; -2 in assay [4]; -0.584 in assay [5]; 2 in assay [6]. The z-score was 1 (inactive) in assay [7], 0.278 in assay [8], 0.486 in assay [9] and -0.445 (inactive) in assay [10].

For the compound `COCCNC(=O)OCC1CCCC2(CC(OC(=O)NCc3cccc4ccccc34)CC(CCC(=O)N[C@@H](C)C(=O)OC)O2)O1` (stereo not given in full), the z-score in assay [1] was 1.89; in assay [2] it was -0.812; in assay [3], 0.791; in assay [4] it was -0.215; in assay [5], -0.886; in assay [6], 1.64. For the same compound, the z-score was -0.0355 (inactive) in assay [7], -0.125 in assay [8], -1.16 in assay [9] and 1.67 (inactive) in assay [10].

Consider `CO[C@H]1COC(=O)CC=C[C@H](C)[C@H](OC)COC(=O)[C@@H](C)NC(=O)CC=C[C@@H]1C`, for which the z-score in assay [1] was -0.42; in [2], 0.269; in assay [3], -0.642; in assay [4], 0.0674; in [5], 0.222; in [6] it was -0.66. Further, the z-score is -0.557 (inactive) in [7], -0.283 in assay [8], -0.248 in assay [9] and 0.691 (inactive) in assay [10].

Regarding `COC(=O)[C@H](C)NC(=O)CCC1CC(OC(=O)NCc2cccc3ccccc23)CC2(CCCC(COC(=O)NCc3ccccc3)O2)O1` (stereo not given in full), the z-score was 0.217 in assay [1]; 0.2 in assay [2]; -0.653 in [3]; 0.621 in assay [4]; 0.769 in assay [5]; 1.46 in [6]. Moreover, the z-score in assay [7] is 0.818 (inactive); in assay [8], 0.662; in [9], -0.845; in assay [10], 2.64 (inactive).

Consider `O=C1[C@H]2[C@H]3[C@H](O)[C@H](O)CC(=NO[C@@H]4O[C@H](CO)[C@@H](O)[C@H](O)[C@H]4O)[C@@H]3CC[C@H]2C(=O)N1C1CCCCC1`, for which the z-score is 0.646 in [1]; -0.235 in [2]; 0.521 in [3]; 0.547 in [4]; 0.776 in assay [5]; 1.09 in [6]. Moreover, the z-score in [7] is -0.229 (inactive); in [8], 0.169; in assay [9], -1.25; in [10] it was -0.934 (inactive).

Consider `CCOC(=O)CCN1C(=O)[C@H]2[C@H]3[C@H](O)[C@H](O)CC(=NOCC=C(C)CCC=C(C)C)[C@@H]3CC[C@H]2C1=O`, for which the z-score in assay [1] is -0.0606; in [2], -0.218; in assay [3] it was -0.124; in [4], 0.232; in assay [5], -0.0685; in assay [6] it was -0.651. Besides, the z-score was -0.204 (inactive) in [7], -0.225 in assay [8], -0.251 in assay [9] and -0.23 (inactive) in assay [10].

Take `COc1ccc(COC(=O)NN=C2C[C@@H](O)[C@@H](O)[C@@H]3[C@@H]4C(=O)N(c5cccc(Oc6ccccc6)c5)C(=O)[C@@H]4CC[C@H]23)cc1`: the z-score in assay [1] is -0.777; in [2], 0.487; in assay [3] it was -0.634; in assay [4], 0.0646; in assay [5], -1.2; in assay [6] it was 0.89. Also, the z-score in assay [7] was -1.78 (inactive); in [8] it was 0.197; in [9], -1.73; in assay [10] it was 1.29 (inactive).

In the case of `CC(CCN1CCCc2nc(C)c(C)cc21)=NO[C@H](C)c1cn([C@@H]2COC[C@H]2O)nn1`, the z-score in [1] was 0.105; in assay [2], -0.563; in assay [3] it was 0.243; in assay [4], -0.674; in assay [5], -0.0215; in [6] it was 0.219. Moreover, the z-score was 0.707 (inactive) in assay [7], 0.641 in assay [8], -0.825 in assay [9] and -0.294 (inactive) in assay [10].

Regarding `CN1CCc2nc(-c3ccccc3)c(-c3ccccc3)cc2C1`, the z-score in assay [1] was -0.244; in [2], 0.665; in assay [3], 0.135; in [4] it was 0.33; in [5], 0.455; in assay [6], 0.25. In addition, the z-score in assay [7] is -0.53 (inactive); in assay [8], 0.344; in assay [9], -0.201; in assay [10] it was 0.752 (inactive).
